mut p53 SMM: mutant p53 (human) binding | calls only | small molecule microarray binding, anti-GST fluorescence | 0.4% of 17,000 active;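 active means compounds whose four printed spots each glow above background more than chance allows, each with a p-value under 7%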
NFkB SMM: binders of human NF-kappa-B p105; Small molecule microarray, anti-His fluorescence binding; P19838; 1.3% of 17,000 active; calls only;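 active means spot fluorescence over background significantly raised, with a chance value under 7% in all four replicate spots of the compound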;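 further: probe protein is his-tagged human p50 processed subunit at 1 µg/ml; raw spot fluorescence signals with no normalization applied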
STAT3 binder: STAT3 (human) binding; AID 624138; calls only; 0.2% of 17,000 active; Small molecule microarray, His-STAT3 binding, anti-His fluorescence;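 active means compounds whose four printed spots each show fluorescence over background unusually high for their array block, chance value under 7%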
Myc binder: c-Myc (human) binding; AID 624141; 1.5% of 17,000 active; P01106; small molecule microarray, His-c-Myc binding, anti-His fluorescence; calls only;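 active means spot fluorescence over background with P-value below 7% in all four replicate spots, showing protein binding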;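 further: score is binary with 100 for all four spots passing and 0 otherwise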
Target sequence (P01106 whole entry, looked up): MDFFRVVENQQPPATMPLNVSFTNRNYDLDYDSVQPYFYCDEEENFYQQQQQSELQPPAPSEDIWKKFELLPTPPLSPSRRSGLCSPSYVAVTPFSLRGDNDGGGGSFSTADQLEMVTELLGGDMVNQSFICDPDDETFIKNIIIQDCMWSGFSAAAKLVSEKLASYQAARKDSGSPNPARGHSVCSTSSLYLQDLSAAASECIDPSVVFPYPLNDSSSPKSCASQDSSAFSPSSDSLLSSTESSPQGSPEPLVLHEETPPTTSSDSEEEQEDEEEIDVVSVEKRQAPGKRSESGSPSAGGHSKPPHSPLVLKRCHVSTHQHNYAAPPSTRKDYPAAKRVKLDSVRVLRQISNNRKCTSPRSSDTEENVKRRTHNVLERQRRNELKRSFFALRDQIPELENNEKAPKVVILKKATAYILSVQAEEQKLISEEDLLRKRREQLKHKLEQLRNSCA
Active calls of the source: *; i = inactive; + = active, no number. In the library only some 2.5% were active in any assay of this set; here they are far more common.

SMILES	mut p53 SMM	NFkB SMM	STAT3 binder	Myc binder
COc1ccccc1NC(=O)c1c(C)nc(Nc2nc3ccccc3o2)nc1C	i	i	i	i
COCCNC(=O)COc1ccc(OCCNC[C@@H](O)COc2ccccc2)cc1	i	i	i	i
C[C@@H]1CN([C@@H](C)CO)C(=O)c2cccc(NC(=O)C3CCOCC3)c2O[C@H]1CN(C)Cc1ccc(Cl)c(Cl)c1	i	i	i	+
C[C@H](CO)N1C[C@H](C)[C@H](CN(C)C(=O)CCC(F)(F)F)OCCCC[C@H](C)Oc2ccc(NC(=O)CCC(F)(F)F)cc2C1=O	i	+	i	+
CNC(=O)CN(c1cc(C)ccc1C)S(=O)(=O)c1ccccc1	i	i	i	i
C=CCOC(=O)[C@H]1[C@@H]2C(=O)O[C@@H](c3ccccc3)[C@@H](c3ccccc3)N2[C@@H](c2ccc(OCCOC(=O)[C@@H]3C[C@@H]4C(=O)N5CCC[C@H]5C(=O)N4[C@@H]3c3cccc(OCCO)c3)cc2)[C@]12C(=O)Nc1ccc(I)cc12	i	+	i	i
COC(=O)C1=COC(O[C@@H]2O[C@H](CO)[C@@H](O)[C@H](O)[C@H]2O)[C@@H]2[C@@](C)(O)[C@@H](OC(=O)/C=C\c3ccccc3)C[C@]12O (some centres undefined)	i	i	i	i
C[C@H](CO)N1C[C@H](C)[C@H](CN(C)S(=O)(=O)c2ccccc2)Oc2ncc(/C=C/c3ccccc3)cc2C1=O	i	i	i	i
C[C@@H]1CCCCO[C@@H](CN(C)C(=O)Nc2cccc3ccccc23)[C@H](C)CN([C@H](C)CO)C(=O)c2cc(NC(=O)c3ccncc3)ccc2O1	i	+	i	+
C[C@@H]1CN([C@@H](C)CO)C(=O)c2cccc(NC(=O)Nc3ccc(C(F)(F)F)cc3)c2O[C@H]1CN(C)C(=O)NC1CCCCC1	i	i	+	i
Cc1noc(C)c1S(=O)(=O)Nc1ccc2c(c1)C(=O)N([C@H](C)CO)C[C@H](C)[C@@H](CN(C)C(=O)Nc1cccc3ccccc13)OCCCC[C@H](C)O2	i	+	i	+
Cc1ccc(OCC(=O)N(c2ccccn2)C2CCCCC2)c(C)c1	i	i	i	i
COC(Cc1nc2ccccc2s1)C(=O)O (centres undefined)	i	i	i	+
COc1ccc([Si](C)(C)[C@@H]2[C@@H](CCn3cc(CCO)nn3)O[C@]3(C(=O)N(Cc4cccc(N5CCOC5=O)c4)c4ccccc43)[C@H]2C)cc1	i	i	i	i
C[C@@H]1CN([C@@H](C)CO)C(=O)c2cc(NC(=O)CCC(F)(F)F)ccc2O[C@@H](C)CCCCO[C@@H]1CN(C)C(=O)CCC(F)(F)F	i	+	i	+
O=C(O)CCCC(=O)Nc1ccc(Br)cc1C(=O)O	i	+	i	+

Source: PubChem BioAssay
